C-LANA FP: KSHV C-LANA DNA binding inhibition; MBP-C-LANA/FAM-LBS DNA binding, fluorescence polarization; inhibition, % at 9 µM; hit rate 0.078% among 340,000;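 active = highest replicate inhibition at or above 60% at 9 µM, even if other replicates fall short; inactive = all replicates below 60% inhibition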;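 also: 0% = neutral control wells and 100% = 4 µM acridine orange control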
Keap1-Nrf2 PPI: inhibitors of human Keap1-Nrf2 protein-protein interaction. Keap1 Kelch-Nrf2 peptide fluorescence polarization, 1536-well. Q14145. inhibition, % at 9.4 µM. hit rate 0.15% among 340,000; in the data active = inhibition above about 12%; inconclusive = no clear call, values can overlap the other calls; inactive = below about 7.3%;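 also: human Keap1 Kelch domain with fluorescein labeled Nrf2 9mer peptide probe; 0% = neutral control wells and 100% = peptide positive control; higher means more block of Keap1 binding to Nrf2 peptide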
BCLXL inh: blocks human Bcl-xL binding to Bim BH3 peptide. Q07817. GST-Bcl-xL / FITC-Bim BH3 peptide fluorescence polarization. inhibition, % at 10.9 µM. hit rate 0.7% among 320,000;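 active = inhibition above the mean of all tested compounds plus 3 SD, cutoff set per campaign, cut at about 30% in these data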;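 also: 0% = DMSO wells and 100% = unlabeled Bim-BH3 peptide competitor; inhibitors lower millipolarization by displacing the labeled peptide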
GLD-1 RNA inh: GLD-1-TGE RNA interaction inhibition (C. elegans); Q17339; inhibition, % at 5.96 µM; hit rate 0.44% among 320,000; purified GLD-1 + fluorescein TGE RNA, fluorescence polarization;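 active = percent inhibition above a per-plate cutoff, the plate mean of test compounds plus 3 SD, cut at about 30% in these data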;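 also: 0% = DMSO wells with GLD-1 and probe and 100% = wells lacking GLD-1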
Target sequence (Q17339 whole entry, looked up): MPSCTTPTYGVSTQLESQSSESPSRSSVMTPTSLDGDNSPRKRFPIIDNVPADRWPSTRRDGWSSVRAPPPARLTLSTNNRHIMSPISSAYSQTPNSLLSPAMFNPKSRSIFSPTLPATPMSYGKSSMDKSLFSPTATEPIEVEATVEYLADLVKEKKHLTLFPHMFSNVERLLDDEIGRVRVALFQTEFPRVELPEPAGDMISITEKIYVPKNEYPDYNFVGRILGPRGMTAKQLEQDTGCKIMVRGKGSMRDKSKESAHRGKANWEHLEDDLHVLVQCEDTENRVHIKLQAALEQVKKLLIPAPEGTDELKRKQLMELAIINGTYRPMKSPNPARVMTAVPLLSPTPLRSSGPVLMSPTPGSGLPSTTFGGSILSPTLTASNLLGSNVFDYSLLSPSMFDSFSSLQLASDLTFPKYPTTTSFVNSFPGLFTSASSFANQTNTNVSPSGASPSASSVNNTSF
eLon inh: inhibitors of E. coli Lon protease; P0A9M0; purified E. coli Lon protease, fluorescence polarization; inhibition, % at 7.94 µM; hit rate 0.42% among 360,000; AID 602123; in the data active = inhibition above about 13%, passing the limit was not always enough;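 also: 0% = enzyme with probe and DMSO and 100% = no enzyme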
MEX-5 binding: C. elegans MEX-5 TCR-2 RNA binding activity; Q9XUB2; MEX-5/FITC-TCR2 RNA binding, fluorescence polarization; stronger effect = lower value; activity score (negative = inhibition of binding), % at 10 µM; hit rate 0.38% among 300,000;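 active = inhibition past about -25% in most replicates, and total fluorescence under double the plate's negative control median, limit read from the data; inconclusive = replicates evenly split on the limit, or fluorescence at least double controls; inactive = too little inhibition in most replicates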;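 also: 0% = DMSO and -100% = 5 µM competing unlabeled TCR2 RNA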
GLD1 RNA confirm: confirmation of C. elegans GLD-1 TGE RNA binding inhibitors. shares compounds with GLD-1 RNA inh. GLD-1/FL-TGE RNA fluorescence polarization, biochemical. inhibition, % at 5.96 µM. hit rate 10% among 550;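 active = average inhibition across triplicates above the hit cutoff set in the primary screen, cut at about 32% in these data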;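 also: 0% = GLD-1 with RNA probe and DMSO and 100% = wells lacking GLD-1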
An asterisk follows results filed as active; ? = inconclusive; . = not tested or not shown. An excerpt weighted towards active compounds, which were near 1.2% of everything screened.

SMILES | C-LANA FP | Keap1-Nrf2 PPI | BCLXL inh | GLD-1 RNA inh | eLon inh | MEX-5 binding | GLD1 RNA confirm
CC1(C)CC(=O)C2=C(C1)Nc1ccccc1NC2c1ccc(F)cc1 (stereo not given) | 4.2 | 4.0 | 46.1* | 34.8* | 3.5 | -1.1 | 0.4
CCOC(=O)CC(=O)CSc1nc2ccc(OC)cc2cc1C | -2.6 | -0.8 | 36.3* | 34.4* | -2.0 | 0.4 | -4.8
N#Cc1c(SCC(=O)N2CCOCC2)nsc1SCC(=O)N1CCOCC1 | 0.4 | -3.5 | 65.5* | 50.0* | -1.1 | -0.2 | -1.8
CCOc1ccc2[nH]c(=O)c(CN(Cc3cccs3)Cc3nnnn3C(C)(C)CC)cc2c1 | -1.8 | -5.6 | 6.9 | 109.3* | -9.4 | 0.5 | -4.5
CS(=O)(=O)N1Cc2ccccc2CC1C(=O)OCC(=O)NCc1ccccc1 (stereo not given) | -1.9 | 0.1 | . | 3.3 | -3.4 | . | .
CC1(C)[C@@H](O)CC[C@]2(C)[C@H]3C(=O)C=C4[C@@H]5C[C@@](C)(C(=O)O)CC[C@]5(C)CC[C@@]4(C)[C@]3(C)CC[C@@H]12 | 2.9 | 2.2 | -1.0 | 1.8 | -4.0 | 1.5 | .
O=C(Nc1ccc2c(c1)OCCO2)C1c2ccccc2OCC(=O)N1Cc1ccccc1 (stereo not given) | . | . | . | . | 9.8 | . | .
Nc1ccc(O)c2c1C(=O)c1ccccc1C2=O | 8.2 | -0.3 | 122.9* | 82.0* | 31.2 | -8.5 | 67.3*
C=CCn1c(=N)n(CC(=O)c2ccc(OC)cc2)c2ccccc21 | -0.4 | 2.2 | -7.1 | 3.7 | 2.2 | 1.1 | .
Cc1ccc2c(c1)CO[C@]21O[C@H](CCO)C[C@H](O)[C@H]1O | . | . | . | . | 3.3 | . | .
Cc1ccc(C2Nc3ccccc3NC3=C2C(=O)CC(C)(C)C3)c(O)c1 (stereo not given) | 0.3 | 0.9 | 47.1* | 51.1* | 3.5 | -4.4 | 1.2
Cc1ccc(S(=O)(=O)NC(C(=O)Oc2ccc3ccc(=O)oc3c2)c2ccccc2)cc1 (stereo not given) | 0.0 | -19.2 | -3.1 | 0.7 | 7.9 | -0.6 | .
COC(=O)c1ccc(CNC(=O)Cn2nnnc2CN(C)C(C)C)cc1 | -0.9 | -2.6 | 4.3 | 138.2* | -4.9 | -2.5 | -4.4
CC(=O)Nc1c2c3c(cccc3n(C)c1=O)C(=O)c1ccccc1-2 | 6.5 | 0.7 | 47.1* | 32.0* | 9.4 | -6.8 | 8.2
CC(=O)Oc1ccc(C(=O)[C@H]2[C@H]3C(=O)N(c4ccccc4)C(=O)[C@H]3[C@@H]3C=CC=NN32)cc1 | 1.9 | -0.8 | 25.7 | 31.4* | -2.5 | 2.9 | 2.9
COc1ccc(-c2oc3ccc(-c4cc(OC)c(OC)c(OC)c4)cc3c2-c2ccc(OC)nc2)cc1 | -1.8 | -3.4 | -0.8 | 3.2 | -8.9 | -5.9 | .
C[N+]1(CC(=O)OC2CCCCCCCCCCC2)CCCC1 | -1.3 | -0.6 | -23.1 | 4.4 | 5.7 | 0.9 | .
Cc1ccccc1N=C(N)Nc1ccccc1C | 10.5 | -2.6 | 63.0* | 43.0* | 13.2 | . | 43.4*
CCc1cc(C(=O)NCC(c2ccco2)N2CCCCC2)sc1C (stereo not given) | -1.5 | -2.8 | 1.1 | -4.2 | -8.0 | . | .
CC1(C(=O)NS(=O)(=O)c2ccc3c(c2)CCO3)CCN1C(=O)C1(c2ccc(Cl)cc2)CCC1 (stereo not given) | . | . | . | . | 3.7 | . | .
O=C(NNC(=O)c1ccccc1-n1cccc1)c1cccnc1 | . | . | . | . | -1.6 | . | .
CCOC(=O)[C@H]1[C@H]2COc3ccc(OC)cc3[C@@H]2N2C(=O)CN(Cc3ccc(Cl)cc3)C(=O)[C@@]12C | 3.3 | -2.9 | 16.3 | 37.7* | -5.4 | . | 12.9
O=C(O)c1ccc2c3c(ncnc13)-c1ccccc1C2=O | . | . | 71.7* | 59.9* | . | ? | 44.8*
O=C(O)c1ccc(Cl)c2c1C1C=CCC1C(c1ccccn1)N2 (stereo not given) | . | . | 85.1* | 38.8* | . | -67.5* | 20.8
O=C(O)c1ccccc1N=Nc1ccc(O)cc1 | 5.8 | 3.1 | 58.3* | 38.7* | 7.3 | -18.8 | 33.2*
CCN(C(=O)c1ccc2c(=O)n3c(nc2c1)CCCCC3)c1ccc(F)cc1 | -1.6 | 0.6 | 1.9 | -11.6 | -2.0 | -5.7 | .
COC(=O)c1ccc(NC(=O)CSc2nnc(-c3ccccc3Br)n2-c2ccccc2)cc1 | 0.3 | -4.8 | 1.3 | 46.2* | 8.9 | 1.9 | -5.2
O=C(CN1c2cccc3cccc(c23)S1(=O)=O)NCc1ccc(F)cc1 | 0.8 | -5.9 | . | 1.5 | -12.7 | . | .
